# PubChem BioAssay (Tox21)
# Values without a mark were called inactive. Records with an inconclusive call do not appear. A call without a number means that no potency is given here. Activity calls are given as the source filed them. Unless noted, calls follow the shape of the dose curve; as a rule, active = well fitted curve in the direction sought with a large enough effect in the repeat runs; inconclusive = weak or mixed curves; inactive = no such curve, though single readings can be large; an effect the other way counts as inactive or inconclusive. Where a SMILES comes first, the peptide text is derived from it.
# Assays:
# [1] = qHTS RealTime-Glo MT Cell Viability Assay in HepG2 cells - 32 hour (AID 1224877); also: nearly all actives have a fitted effect of over 55% in size
# Summary of the method: (§1)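 HepG2 cells (600/well) were dispensed with RealTime-Glo reagents, incubated 5 h at 37 °C, then treated with compounds in DMSO for up to 40 h. Nonlytic NanoLuc luminescence reflecting viable cells was read at each stated time point.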
# [2] = A CellTox Green Cytotoxicity Assay to monitor cytotoxicity in HepG2 cells - 40 hour (AID 1224879); also: nearly all actives have a fitted effect of over 40% in size
# Summary of the method: (§2)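 Read-out is fluorescence of a cyanine dye excluded from live cells that stains DNA of dead HepG2 cells, with signal proportional to cytotoxicity. Plates were read at 0, 8, 16, 24, 32 and 40 h after compound addition.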
# [3] = qHTS RealTime-Glo MT Cell Viability Assay in HEK293 cells - 0 hour (AID 1224880); also: top concentration of the series differs between compounds; nearly all actives have a fitted effect of over 45% in size
# Summary of the method: (§3)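 Cells were seeded together with NanoLuc luciferase and a prosubstrate that viable cells reduce to a luciferase substrate. After a 5 h incubation at 37 C/5% CO2, compounds were added and luminescence was measured repeatedly during 40 h of treatment.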
# [4] = A CellTox Green Cytotoxicity Assay to monitor cytotoxicity in HEK293 cells - 32 hour (AID 1224881); also: nearly all actives have a fitted effect of over 40% in size
# Summary of the method: (§4)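 Nonlytic real-time cytotoxicity: HEK293 + CellTox Green reagent plated, 5 h preincubation, pintool compound addition (23 nL in DMSO), 37 C for 40 h, fluorescence measured at successive time points.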
# [5] = A CellTox Green Cytotoxicity Assay to monitor cytotoxicity in HepG2 cells - 0 hour (AID 1224882); also: nearly all actives have a fitted effect of over 35% in size
# Summary of the method: as §2
# [6] = A CellTox Green Cytotoxicity Assay to monitor cytotoxicity in HEK293 cells - 8 hour (AID 1224884); also: nearly all actives have a fitted effect of over 35% in size
# Summary of the method: as §4
# [7] = qHTS RealTime-Glo MT Cell Viability Assay in HepG2 cells - 16 hour (AID 1224885); also: nearly all actives have a fitted effect of over 50% in size
# Summary of the method: as §1
# [8] = qHTS RealTime-Glo MT Cell Viability Assay in HEK293 cells - 24 hour (AID 1224886); also: top concentration of the series differs between compounds; nearly all actives have a fitted effect of over 50% in size
# Summary of the method: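 HEK293 cells seeded with NanoLuc/prosubstrate reagent, rested 5 h at 37 C, then dosed and kept at 37 C up to 40 h. Nonlytic real-time luminescence from viable cells read at 0, 8, 16, 24, 32 and 40 h.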
# [9] = qHTS RealTime-Glo MT Cell Viability Assay in HEK293 cells - 8 hour (AID 1224887); also: top concentration of the series differs between compounds; nearly all actives have a fitted effect of over 50% in size
# Summary of the method: as §3
# [10] = A CellTox Green Cytotoxicity Assay to monitor cytotoxicity in HEK293 cells - 16 hour (AID 1224888); also: nearly all actives have a fitted effect of over 35% in size
# Summary of the method: as §4
# [11] = qHTS RealTime-Glo MT Cell Viability Assay in HepG2 cells - 0 hour (AID 1224889); also: nearly all actives have a fitted effect of over 50% in size
# Summary of the method: as §1
# [12] = A CellTox Green Cytotoxicity Assay to monitor cytotoxicity in HepG2 cells - 8 hour (AID 1224890); also: nearly all actives have a fitted effect of over 45% in size; also: potency is read from the fitted curve at half-maximal effect
# Summary of the method: as §2
# [13] = qHTS assay to identify small molecule antagonists of the estrogen receptor alpha (ER-alpha) signaling pathway using the BG1 cell line in the presence of 0.1 nM 17-beta-estradiol - cell viability counter screen (AID 1259241); also: nearly all actives have a fitted effect of over 40% in size
# Summary of the method: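 Estradiol-stimulated (0.1 nM) VM7Luc4E2 cells exposed to compounds 22 hr; viability measured by fluorescence of cleaved CellTiter-Fluor substrate after 30 min.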
# [14] = qHTS assay to identify small molecule antagonists of the androgen receptor (AR) signaling pathway using the MDA cell line in the presence of 0.5 nM R1881 - cell viability counter screen (AID 1259242); also: nearly all actives have a fitted effect of over 45% in size
# Summary of the method: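 Counter screen for cytotoxicity run in the same wells as the AR antagonist reporter screen: MDA-kb2 cells were treated 16 hr with test compounds and 0.5 nM R1881, then live-cell protease activity was measured by fluorescence.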
# [15] = target: Androgen receptor (Homo sapiens) (UniProt P10275); test: qHTS assay to identify small molecule antagonists of the androgen receptor (AR) signaling pathway using the MDA cell line in the presence of 0.5 nM R1881 (AID 1259243); also: nearly all actives have a fitted effect of over 50% in size; also: potency is read from the fitted curve at half-maximal effect
# Chain of Androgen receptor (Homo sapiens) (P10275 whole entry, looked up): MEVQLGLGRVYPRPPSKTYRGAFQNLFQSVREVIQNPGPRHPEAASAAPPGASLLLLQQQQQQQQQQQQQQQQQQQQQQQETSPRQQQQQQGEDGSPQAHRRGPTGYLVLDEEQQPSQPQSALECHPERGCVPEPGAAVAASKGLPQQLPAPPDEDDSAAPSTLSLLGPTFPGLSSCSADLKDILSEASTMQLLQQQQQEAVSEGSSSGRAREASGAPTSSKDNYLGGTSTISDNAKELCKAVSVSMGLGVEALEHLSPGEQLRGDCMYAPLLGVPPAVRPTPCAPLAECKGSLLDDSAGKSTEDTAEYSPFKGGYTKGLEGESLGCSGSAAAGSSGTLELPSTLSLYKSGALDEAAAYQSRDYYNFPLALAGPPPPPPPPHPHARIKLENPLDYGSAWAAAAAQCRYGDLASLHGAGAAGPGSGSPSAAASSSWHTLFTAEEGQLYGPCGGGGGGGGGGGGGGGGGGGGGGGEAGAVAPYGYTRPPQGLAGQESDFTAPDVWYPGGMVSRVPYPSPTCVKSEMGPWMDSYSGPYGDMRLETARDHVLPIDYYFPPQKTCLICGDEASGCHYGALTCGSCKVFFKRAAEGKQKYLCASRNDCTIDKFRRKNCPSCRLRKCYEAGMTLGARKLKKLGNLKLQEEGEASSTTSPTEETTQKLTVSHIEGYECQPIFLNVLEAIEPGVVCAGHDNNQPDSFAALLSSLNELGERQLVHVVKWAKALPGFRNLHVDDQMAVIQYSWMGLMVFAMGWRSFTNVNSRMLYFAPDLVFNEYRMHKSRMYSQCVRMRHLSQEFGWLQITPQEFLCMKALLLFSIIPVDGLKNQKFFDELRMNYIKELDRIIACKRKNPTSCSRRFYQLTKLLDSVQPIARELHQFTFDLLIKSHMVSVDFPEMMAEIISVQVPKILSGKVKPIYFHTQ
# Summary of the method: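 Luciferase luminescence is the read-out: compounds are tested for suppressing 0.5 nM R1881-driven MMTV reporter activity in MDA-kb2 cells after 16 hr at 37C.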
# [16] = qHTS assay to identify small molecule HDAC inhibitors (AID 1259364); also: top concentration of the series differs between compounds; nearly all actives have a fitted effect of over 45% in size
# Summary of the method: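 Luminescence from a cell-permeant luminogenic class I/II HDAC substrate reports endogenous deacetylase activity in intact HCT-116 cells treated with compounds for 2 h.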
# [17] = A CellTox Green Cytotoxicity Assay to monitor cytotoxicity in HepG2 cells - 32 hour (AID 1224883); also: nearly all actives have a fitted effect of over 50% in size
# Summary of the method: as §2
# [18] = target: Estrogen receptor (Homo sapiens) (UniProt P03372); test: qHTS assay to identify small molecule antagonists of the estrogen receptor alpha (ER-alpha) signaling pathway using the BG1 cell line in the presence of 0.1 nM 17-beta-estradiol (AID 1259244); also: nearly all actives have a fitted effect of over 50% in size
# Chain of Estrogen receptor (Homo sapiens) (P03372 whole entry, looked up): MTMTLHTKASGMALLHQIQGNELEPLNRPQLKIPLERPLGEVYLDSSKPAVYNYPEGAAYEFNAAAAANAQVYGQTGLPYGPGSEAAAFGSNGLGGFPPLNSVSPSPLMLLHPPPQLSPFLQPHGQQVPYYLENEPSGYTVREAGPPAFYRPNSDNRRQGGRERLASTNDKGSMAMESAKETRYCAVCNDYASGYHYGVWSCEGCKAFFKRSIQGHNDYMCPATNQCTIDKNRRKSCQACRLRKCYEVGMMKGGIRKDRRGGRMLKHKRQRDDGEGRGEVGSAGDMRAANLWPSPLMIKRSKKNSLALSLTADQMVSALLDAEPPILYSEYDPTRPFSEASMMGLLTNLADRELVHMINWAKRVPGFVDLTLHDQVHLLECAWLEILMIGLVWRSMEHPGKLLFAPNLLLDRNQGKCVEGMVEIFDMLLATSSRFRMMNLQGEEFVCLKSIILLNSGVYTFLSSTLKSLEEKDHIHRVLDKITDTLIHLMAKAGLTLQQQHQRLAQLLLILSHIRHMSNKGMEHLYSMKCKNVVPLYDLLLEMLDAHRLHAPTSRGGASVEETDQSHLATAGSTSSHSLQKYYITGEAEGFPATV
# Summary of the method: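 Cells: VM7Luc4E2, endogenous ER-alpha, 4x ERE-luc stable. Pre-culture 5 d, phenol red-free, charcoal-stripped FBS. Plated 24 h, compound + E2 0.1 nM final, 22 h 37C/5% CO2. Readout ONE-Glo luminescence.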
# [19] = qHTS assay to identify small molecule phospholipidosis (PLD) inducers (AID 1259344; active = well fitted curve in the direction sought with a large enough effect; an effect the other way counts as inactive or inconclusive)
# Summary of the method: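 HepG2 cells on collagen I, attached 4 h at 37 C, were co-treated with compound and LipidTOX Red dye for 24 h at 37 C, then fixed with paraformaldehyde plus Hoechst 33342 and imaged by high-content microscopy for phospholipid accumulation.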
# [20] = A CellTox Green Cytotoxicity Assay to monitor cytotoxicity in HepG2 cells - 24 hour (AID 1224878); also: nearly all actives have a fitted effect of over 45% in size
# Summary of the method: as §2
smiles,measurement,setting,value
CC(=O)N[C@@H](CO)C(=O)N[C@@H](CC(=O)O)C(=O)N[C@@H](CCCCN)C(=O)N1CCC[C@H]1C(=O)O (Ac-SDKP-OH),outcome,[1],inactive
same,Potency,[2],inactive
same,Potency,[3],inactive
same,Potency,[4],inactive
same,Potency,[5],inactive
same,Potency,[6],inactive
same,outcome,[7],inactive
same,Potency,[8],inactive
same,Potency,[9],inactive
same,Potency,[10],inactive
same,Potency,[11],inactive
same,Potency,[12],inactive
same,outcome,[13],inactive
same,outcome,[14],inactive
same,Potency,[15],inactive
same,Potency,[16],inactive
CCCCCC/C=C/C(=O)OC,outcome,[1],inactive
same,Potency,[3],inactive
same,Potency,[6],inactive
same,outcome,[7],inactive
same,Potency,[8],inactive
same,Potency,[9],inactive
same,Potency,[11],inactive
same,Potency,[12],49 µM (active)
same,outcome,[13],inactive
same,outcome,[14],inactive
same,Potency,[16],inactive
CCC(=O)Oc1ccc2c(c1)CC[C@@H]1[C@@H]2CC[C@@]2(C)[C@H]1C[C@@H](OC(=O)CC)[C@@H]2OC(=O)CC,outcome,[1],inactive
same,Potency,[2],inactive
same,Potency,[3],inactive
same,Potency,[4],inactive
same,Potency,[17],inactive
same,Potency,[6],inactive
same,outcome,[7],inactive
same,Potency,[8],inactive
same,Potency,[9],inactive
same,Potency,[10],inactive
same,Potency,[11],inactive
same,outcome,[13],inactive
same,outcome,[14],inactive
same,Potency,[15],8.41 µM (active)
same,outcome,[18],inactive
same,Potency,[16],inactive
C[C@H]1[C@@H](c2ccccc2)NC(=O)N1C,outcome,[1],inactive
same,Potency,[2],inactive
same,Potency,[3],inactive
same,Potency,[4],inactive
same,Potency,[5],inactive
same,Potency,[6],inactive
same,outcome,[7],inactive
same,Potency,[8],inactive
same,Potency,[9],inactive
same,Potency,[10],inactive
same,Potency,[11],inactive
same,Potency,[12],inactive
same,outcome,[13],inactive
same,outcome,[14],inactive
same,outcome,[18],inactive
same,Potency,[16],inactive
CCOCCOCC,outcome,[1],inactive
same,Potency,[2],inactive
same,Potency,[3],inactive
same,Potency,[4],inactive
same,Potency,[5],inactive
same,Potency,[17],inactive
same,outcome,[7],inactive
same,Potency,[8],inactive
same,Potency,[9],inactive
same,Potency,[11],inactive
same,Potency,[12],inactive
same,outcome,[13],inactive
same,outcome,[14],inactive
same,outcome,[18],inactive
COc1cc2c(cc1OC)CN(C(=O)[C@H](C)N[C@@H](CCc1ccccc1)C(=O)O)[C@H](C(=O)O)C2,outcome,[1],inactive
same,Potency,[2],inactive
same,Potency,[3],inactive
same,Potency,[4],inactive
same,Potency,[5],inactive
same,Potency,[17],inactive
same,outcome,[7],inactive
same,Potency,[8],inactive
same,Potency,[9],inactive
same,Potency,[11],inactive
same,Potency,[12],inactive
same,outcome,[13],inactive
same,outcome,[14],inactive
same,outcome,[18],inactive
same,Potency,[16],inactive
CC1c2ccccc2CN1NC(=O)c1ccc(Cl)c(S(N)(=O)=O)c1 (stereo not given),outcome,[1],inactive
same,Potency,[2],inactive
same,Potency,[3],inactive
same,Potency,[4],inactive
same,Potency,[5],inactive
same,Potency,[6],inactive
same,outcome,[7],inactive
same,Potency,[8],inactive
same,Potency,[9],inactive
same,Potency,[10],inactive
same,Potency,[11],inactive
same,Potency,[12],inactive
same,outcome,[13],inactive
same,outcome,[14],inactive
same,outcome,[18],inactive
same,PLD induction,[19],-1.83% [at 1.53 µM]
same,Potency,[16],inactive
Nc1nnnn1-c1ccccc1,outcome,[1],inactive
same,Potency,[3],inactive
same,Potency,[4],inactive
same,Potency,[5],inactive
same,outcome,[7],inactive
same,Potency,[8],inactive
same,Potency,[9],inactive
same,Potency,[11],inactive
same,outcome,[13],inactive
same,outcome,[14],inactive
same,outcome,[18],inactive
same,outcome,[19],inactive
same,Potency,[16],inactive
CCCc1ccc(O)cc1,outcome,[1],inactive
same,Potency,[3],inactive
same,Potency,[4],inactive
same,Potency,[5],inactive
same,Potency,[6],inactive
same,outcome,[7],inactive
same,Potency,[8],inactive
same,Potency,[9],inactive
same,Potency,[10],inactive
same,Potency,[11],inactive
same,outcome,[13],inactive
same,outcome,[14],inactive
same,outcome,[18],inactive
CC(=O)OCC(=O)Nc1cc(C#N)cc(NC(=O)COC(C)=O)c1Cl,outcome,[1],inactive
same,Potency,[3],inactive
same,Potency,[4],inactive
same,Potency,[5],inactive
same,Potency,[17],inactive
same,outcome,[7],inactive
same,Potency,[8],inactive
same,Potency,[9],inactive
same,Potency,[10],inactive
same,Potency,[11],inactive
same,Potency,[12],inactive
same,outcome,[13],inactive
same,outcome,[14],inactive
same,outcome,[18],inactive
same,PLD induction,[19],-3.87% [at 7.66 µM]
same,Potency,[16],inactive
CC1CCc2c(N3CCC(O)CC3)c(F)cc3c(=O)c(C(=O)O)cn1c23 (stereo not given),outcome,[1],inactive
same,Potency,[2],inactive
same,Potency,[3],inactive
same,Potency,[4],inactive
same,Potency,[5],inactive
same,outcome,[7],inactive
same,Potency,[8],inactive
same,Potency,[9],inactive
same,Potency,[10],inactive
same,Potency,[11],inactive
same,Potency,[12],inactive
same,outcome,[13],inactive
same,outcome,[14],inactive
same,outcome,[18],inactive
same,outcome,[19],inactive
same,Potency,[16],inactive
O=C[O][Al]([O]C=O)[O]C=O,outcome,[1],inactive
same,Potency,[2],inactive
same,Potency,[4],inactive
same,Potency,[5],inactive
same,Potency,[17],inactive
same,outcome,[7],inactive
same,Potency,[8],inactive
same,Potency,[10],inactive
same,Potency,[11],inactive
same,Potency,[12],inactive
same,outcome,[13],inactive
same,outcome,[14],inactive
same,outcome,[18],inactive
same,Potency,[16],inactive
C=CCCCCCCCCC(=O)OCCCC,outcome,[1],inactive
same,Potency,[3],inactive
same,Potency,[4],inactive
same,Potency,[5],inactive
same,Potency,[6],inactive
same,outcome,[7],inactive
same,Potency,[8],inactive
same,Potency,[9],inactive
same,Potency,[10],inactive
same,Potency,[11],inactive
same,Potency,[12],inactive
same,outcome,[13],inactive
same,outcome,[14],inactive
same,outcome,[18],inactive
same,Potency,[16],inactive
C/C=C(\C)C(C)=O,outcome,[1],inactive
same,Potency,[4],inactive
same,Potency,[5],inactive
same,Potency,[6],inactive
same,outcome,[7],inactive
same,Potency,[8],inactive
same,Potency,[9],inactive
same,Potency,[10],inactive
same,Potency,[11],inactive
same,Potency,[12],inactive
same,outcome,[13],inactive
same,outcome,[14],inactive
same,Potency,[15],inactive
same,outcome,[18],inactive
same,Potency,[16],inactive
COS(=O)(=O)O,outcome,[1],inactive
same,Potency,[3],inactive
same,Potency,[4],inactive
same,Potency,[5],inactive
same,Potency,[6],inactive
same,outcome,[7],inactive
same,Potency,[8],inactive
same,Potency,[9],inactive
same,Potency,[10],inactive
same,Potency,[11],inactive
same,Potency,[12],inactive
same,outcome,[13],inactive
same,outcome,[14],inactive
same,Potency,[16],inactive
CN(C)CCCO[C@@H]1[C@H]2OC(C)(C)O[C@H]2O[C@@H]1C(O)CO (stereo not given in full),Potency,[20],inactive
same,Potency,[2],inactive
same,Potency,[3],inactive
same,Potency,[4],inactive
same,Potency,[5],inactive
same,Potency,[17],inactive
same,Potency,[6],inactive
same,outcome,[7],inactive
same,Potency,[8],inactive
same,Potency,[9],inactive
same,Potency,[10],inactive
same,Potency,[11],inactive
same,Potency,[12],inactive
same,outcome,[13],inactive
same,outcome,[14],inactive
same,outcome,[18],inactive
same,outcome,[19],inactive
same,Potency,[16],inactive
CC(CO)(CO)CO,outcome,[1],inactive
same,Potency,[2],inactive
same,Potency,[3],inactive
same,Potency,[4],inactive
same,Potency,[5],inactive
same,Potency,[17],inactive
same,outcome,[7],inactive
same,Potency,[8],inactive
same,Potency,[9],inactive
same,Potency,[10],inactive
same,Potency,[11],inactive
same,Potency,[12],inactive
same,outcome,[13],inactive
same,outcome,[14],inactive
same,outcome,[18],inactive
same,Potency,[16],inactive
